CYP2C9 activ: human CYP2C9 activators, primary screen, biochemical, luminescence | recombinant CYP2C9, luciferin-H conversion; active compounds read high; factor 1 = untreated enzyme, 0 = blocked | activation factor at 5 µM | 96,000 tested, 1.4% active | AID 1024, 2008;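 active means activation factor of 2 or more for CYP2C9 at a 5 µM dose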
Target sequence (P11712 whole entry, looked up): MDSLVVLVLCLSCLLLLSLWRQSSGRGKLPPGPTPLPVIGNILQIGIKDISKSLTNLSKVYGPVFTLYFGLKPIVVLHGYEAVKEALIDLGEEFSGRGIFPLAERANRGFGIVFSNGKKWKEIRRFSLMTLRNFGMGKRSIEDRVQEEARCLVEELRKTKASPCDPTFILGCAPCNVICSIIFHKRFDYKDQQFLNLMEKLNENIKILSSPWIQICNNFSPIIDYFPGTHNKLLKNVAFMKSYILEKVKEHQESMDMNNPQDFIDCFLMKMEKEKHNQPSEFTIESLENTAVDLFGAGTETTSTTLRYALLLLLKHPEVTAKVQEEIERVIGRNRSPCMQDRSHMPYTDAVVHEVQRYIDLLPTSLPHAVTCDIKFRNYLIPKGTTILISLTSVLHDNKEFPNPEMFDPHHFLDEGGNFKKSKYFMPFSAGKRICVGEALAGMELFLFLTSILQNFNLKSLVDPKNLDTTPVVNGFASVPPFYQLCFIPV
CYP2C19 activ: human CYP2C19 activators, primary screen, biochemical, luminescence; 96,000 tested, under 10 active; recombinant CYP2C19, luciferin-H EGE luminescence; active compounds read high; 0 = fully inhibited enzyme, 1 = untreated enzyme; activation factor at 5 µM; AID 1025, 2008;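 active means activation factor of at least 2 at 5 µM in the primary screen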
CYP2C19 inhib: blockers of cytochrome P450 2C19 activity – biochemical, luminescence, ADME assay, primary screen; P33261; CYP2C19 Supersomes, luciferin-H EGE luminescence, 30 min; inhibition, % at 5 µM; 96,000 tested, 21% active;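 active means CYP2C19 inhibition above a set limit at 5 µM in the primary screen, cut at about 50% in these data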
PostGolgi yeast: phenotypic screen on post-Golgi transport, primary screen; post-Golgi transport phenotypic cell assay; inhibition, % at 10 µM; 98,000 tested, 0.9% active; AID 739, 2007;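 further: yeast cells grown in 1536-well plates; yeast grown about 18 h at 30C before absorbance read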
CYP2C9 inh: blockers of cytochrome P450 2C9 activity – biochemical, luminescence, ADME assay, primary screen | inhibition, % at 5 µM | P11712 | CYP2C9 Supersomes, luciferin-H conversion | 96,000 tested, 20% active;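 active means blocking of liver enzyme CYP2C9 beyond about 50% at 5 µM, limit read from the data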
PostGolgi ctrl: growth inhibition of yeast control strain, primary screen, counter-screen for post-Golgi transport modulator project. efflux-deficient yeast background strain, growth absorbance A615, 16 h. inhibition, % at 10 µM. 98,000 tested, 5% active
Each line names hits and unclear results; the compound was inactive in the other large screens. The list is not random: actives were taken first. Their share in the collection is about 32%. Unless noted, no stated cut-off is given here; in the data, active means inhibition above about 30%; inactive means the rest.

Cc1ccc(C(C(=O)NC2CCCCC2)N(Cc2ccco2)C(=O)Cc2c[nH]c3ccccc23)o1 (stereo not given)	CYP2C19 inhib 53.6
Cc1ccc(NC(=O)CNc2cccc(C)c2C)c(C)c1	CYP2C19 inhib 63.7, CYP2C9 inh 51.6
Cc1ccc(-c2noc(CN(C(=O)c3cccs3)C(C)C)n2)cc1	CYP2C9 inh 74
Cc1ccc(NC(=O)CC2C(=O)NC3CCCCC3N2C(=O)c2ccc(F)cc2)cc1C (stereo not given)	CYP2C9 inh 63.7
COc1cccc(NC(=O)Cc2cn(C)c3ccccc23)c1	CYP2C9 activ 3.8
O=C(NNC(=O)c1ccc(SCC2CCCO2)c([N+](=O)[O-])c1)c1ccc(Cl)c([N+](=O)[O-])c1 (stereo not given)	CYP2C9 inh 73.6
Cc1ccc(-c2cnc(N)n2C)cc1C	none
CCC(=O)c1ccc(N2CCN(C(=O)COc3ccc(F)cc3)CC2)c(F)c1	PostGolgi ctrl 31
CN(CC(=O)NC1CCCCCC1)S(=O)(=O)c1ccccc1	none
Cc1cc(C)c(S(=O)(=O)Nc2ccc(O)cc2)cc1C	CYP2C19 inhib 97
COc1ccc(CN2CC(C(=O)NCCCOC(C)C)CC2=O)cc1 (stereo not given)	none
CCOC(=O)N1CCC(N(C(=O)Nc2ccc(CC)cc2)C(C)CC)CC1 (stereo not given)	PostGolgi ctrl 30
CCC1CCC(C(=O)NC(C(=O)Nc2ccc3c(c2)OCCO3)C(C)C)CC1 (stereo not given)	none
CCC1(C)Cc2c(sc3c2c(=O)n(C)c2nnc(SCc4ccccc4)n32)CO1 (stereo not given)	none
Cc1ccc(N2CC(C(=O)Nc3ccncc3)CC2=O)cc1 (stereo not given)	CYP2C19 inhib 98, CYP2C9 inh 99
COc1ccc(NC(=S)NNC(=O)c2ccccc2OC(F)F)cc1	CYP2C9 inh 54
COc1ccc(N2CCN(C(=N)/C(C(C)=O)=C(\C)O)CC2)cc1	none
COc1ccc(S(=O)(=O)N2CC(O)CC2C(=O)OCC(=O)Nc2ccc(Cl)cn2)cc1 (stereo not given)	CYP2C19 inhib 73.5
CCOC(=O)CC(=O)CSc1nc2c(cc1C#N)CCCCC2	CYP2C9 inh 66
Cc1sc(NC(=O)CN(Cc2ccc(F)cc2)C(=O)C(C)C)c(C(N)=O)c1C	CYP2C19 inhib 51
CCOc1ccc(NC(=O)CN2C(=O)C3CC=CCC3C2=O)cc1 (stereo not given)	none
COc1ccccc1NC(=O)CN1CCN(CC(=O)Nc2ccc3c(c2)OCCO3)CC1	CYP2C19 inhib 94.3
Cc1[nH]ccc(=O)c1OCc1c(Cl)cccc1Cl	none
CC1(C)CC2CC(C)(CN2C(=O)COc2cccc3ccccc23)C1 (stereo not given)	PostGolgi ctrl 46.5
CCC(=O)Nc1ccc(C(=O)c2ccccc2)cc1	CYP2C9 activ 2
O=c1cc(CSc2nnc(-c3ccccc3)o2)c2ccccc2[nH]1	none (no result: CYP2C9 activ, CYP2C19 activ, CYP2C19 inhib, CYP2C9 inh)
COc1cccc(C2=NOC(C(=O)Nc3cccc(C(C)=O)c3)C2)c1OC (stereo not given)	CYP2C19 inhib 58.4
CCOC(=O)Cn1nnc(-c2ccc(SC)cc2)n1	none
CCCC(=O)NCCc1cc2c(C)ccc(C)c2[nH]c1=O	none
CCCCN1C(=O)C2NN=C(C(=O)OC)C2C1=O (stereo not given)	none
Cn1cccc1C1Nc2ccccc2NC2=C1C(=O)CC(C)(C)C2 (stereo not given)	none
CC(C)c1ccc(S(=O)(=O)N2CCN(CC(=O)Nc3ccc4c(c3)OCO4)CC2)cc1	none
Cc1ccc(S(=O)(=O)Nc2ccc(-c3nnc(SCC#N)n3C)cc2)cc1	none
C=CCNC(=O)c1onc(CSc2ccccc2)c1C(=O)O	none
COc1cc2c(cc1OC)CN(C(=O)CCCN1C(=O)c3ccccc3C1=O)CC2	none
COc1cc(NC(=O)C2CCCN2C(=O)C2CCC(C)CC2)cc(OC)c1OC (stereo not given)	none
C(=N\n1cnnc1)/c1ccc(-c2ccccc2)cc1	CYP2C19 inhib 99, CYP2C9 inh 98
CC(C)OCCCNc1nc2c([nH]1)c(=O)n(C)c(=O)n2C	none
Cc1ccc2nc(SCC(=O)Nc3ccc4sc(C)nc4c3)c(C#N)cc2c1	none
COC(=O)c1ccc(NC(=O)C2CC(=O)N(c3cc(C)ccc3C)C2)cc1 (stereo not given)	none
Cc1cc(NC(=O)c2ccc(S(=O)(=O)Nc3ccccc3)cc2)no1	CYP2C9 inh 52
COc1cc(S(=O)(=O)NCCCN2CCOCC2)ccc1Cl	CYP2C9 activ 2.4, CYP2C19 inhib 75
COc1ccc(NC(=O)CSc2nncn2C)c([N+](=O)[O-])c1	none
COc1ccc(C(=O)n2nc(C)cc2C)cc1Br	CYP2C19 inhib 70
O=C(c1cc(-c2ccco2)nn1-c1cccc(Cl)c1)N1CCCCC1	CYP2C19 inhib 64, CYP2C9 inh 87
Cc1cc(C)c(NC(=O)CSc2nnc(SCC(=O)Nc3c(C)cc(C)cc3C)n2N)c(C)c1	CYP2C19 inhib 67.8
CC(C)COC(=O)c1cc(=O)[nH]c2ccccc12	none
CCc1cc(=O)oc2c(C)c(OCC(=O)N3CCCc4ccccc43)ccc12	CYP2C19 inhib 65.5, CYP2C9 inh 93.5, PostGolgi ctrl 32.8
Cc1cc(C)n(-c2nc(-c3ccccc3)cs2)n1	none
Cc1onc(-c2ccccc2)c1C(=O)N1CCN(C)CC1	none
c1cn(C23CC4CC(CC(C4)C2)C3)cn1	CYP2C19 inhib 87, CYP2C9 inh 96
Cc1ccc2cc(C(c3nnnn3C3CCCC3)N(Cc3cccnc3)Cc3ccco3)c(=O)[nH]c2c1 (stereo not given)	CYP2C19 inhib 92, CYP2C9 inh 74
O=C(CSc1ccc(Cl)cc1)OCc1nnc(-c2ccccc2)o1	none
CCCn1c(=O)c(F)cn(Cc2ccc(OC)c([N+](=O)[O-])c2)c1=O	none
COC(=O)c1cc2oc3ccccc3c2n1Cc1ccccn1	CYP2C19 inhib 73.4, CYP2C9 inh 51.2
CCOC(=O)Cn1c(S(=O)(=O)Cc2ccc(F)cc2)nc(-c2ccccc2)c1-c1ccccc1	CYP2C19 inhib 52
CCn1c(SCCN2CCCCC2)nnc1-c1ccc(S(=O)(=O)N2CCOCC2)cc1	none
C=CCn1c(-c2csc(-c3ccccc3)n2)n[nH]c1=S	none
CCOCCc1nnc(NC(=O)COC)s1	none
O=C(c1ccc(F)cc1)C1CCN(C(=O)Nc2ccc(F)cc2)CC1	none
